{
  "source": "PubChem BioAssay (EPA / NIEHS)",
  "note": "Inconclusive results are not listed. Activity calls are given as the source filed them. The calls were made as follows: active = hit-call score of the fitted dose curve at least 0.9, where 1 is the maximum; inconclusive = response in the unintended direction; inactive = score below 0.9.",
  "data": [
    {"experiment": "ACEA_AR_antagonist_AUC_viability: ACEA Biosciences xCELLigence Real-Time Cell Analysis on Androgen Receptor Antagonism for Viability (AID 2283776);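 also: area under impedance growth curve at 80 h after dosing as viability; hits lower the growth signal relative to DMSO meaning cytotoxicity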", "experimental": "ACEA_AR_antagonist is a cell-based, single-readout assay that uses 22Rv1, a human prostate cancer cell line, with measurements taken at 80 hours after chemical dosing in a 384-well plate, although TO5 and TO6 (mc0.srcf) used a 96-well plate. Differences in plate size can be ignored given data normalization.ACEA_AR_80hr is one of two assay component(s) measured or calculated from the […] assay. It is designed to make measurements of real-time cell-growth kinetics, a form of growth reporter, as detected with electrical impedance signals by Real-Time Cell Electrode Sensor (RT-CES) technology.Data from the assay component ACEA_AR_antagonist_AUC_viability was analyzed in the positive analysis fitting direction relative to DMSO as the negative control and baseline of activity. Using a type of growth reporter, loss-of-signal activity can be used to understand changes in the viability. Furthermore, this assay endpoint can be referred to as a secondary readout, because this assay has produced multiple assay endpoints where this one serves a viability function. To generalize the intended target to other relatable targets, this assay endpoint is annotated to the cell cycle intended target family, where the subfamily is cytotoxicity.\nThe xCELLigence system Multi-E-Plate stations were used to measure the time-dependent response to chemicals. Each compound was tested in an eight-point, 1:4 serial dilution series starting at a maximum final concentration of 100 uM. A maximum starting concentration of 0.5% DMSO was present in the 100 uM chemical samples and was diluted along with the test article dilution series. The screen was performed in biological duplicate using two separate, 96-well, E-Plates 96 for each dilution series (n = 2). Positive controls (MG132 and testosterone) and a negative control (assay media) were tested in quadruplicate on each testing plate. Then, 0.5% and 0.125% DMSO were tested in duplicates in each plate to serve as solvent controls for the 2 highest concentrations of testing compounds: 100 uM and 25 uM. Reference compounds were tested with 8 concentrations with 1:5 serial dilutions. All screening was carried out by ACEA Biosciences, Inc. (San Diego, CA). 22Rv1 cells purchased from ATCC were maintained in media supplemented with 10% fetal bovine serum (FBS). Before screening, 22Rv1 cells were preconditioned in assay medium. Cells were then detached and seeded in E-Plates 96 in assay medium. After overnight monitoring of growth once every hour, compounds were added to […] cells and remained in the medium until the end of the experiment. Cellular responses were then recorded once every 5 min for the first 5 h, and once every hour for an additional 100 h.", "values": [
      {"smiles": "CC(C)(C)[C@@H](O)[C@@H](Cc1ccc(Cl)cc1)n1cncn1", "AC50": "24.1 µM (active)"},
      {"smiles": "CCCCCCC(C)OC(=O)COc1nc(F)c(Cl)c(N)c1Cl", "note": "(stereo not given)", "AC50": "17.8 µM (active)"},
      {"smiles": "CSC(=O)c1cccc2nnsc12", "outcome": "inactive"},
      {"smiles": "CC(=O)[C@H]1CC[C@H]2[C@@H]3CCC4=CC(=O)CC[C@]4(C)[C@H]3CC[C@]12C", "outcome": "inactive"},
      {"smiles": "c1ccc(Nc2ccccc2)cc1", "outcome": "inactive"},
      {"smiles": "O=C(O)C1(C(=O)Nc2ccc(Cl)cc2Cl)CC1", "AC50": "50 µM (active)"},
      {"smiles": "CCSC(=O)N(CC(C)C)CC(C)C", "outcome": "inactive"},
      {"smiles": "CCCCCOC(=O)COc1cc(N2C(=O)C3=C(CCCC3)C2=O)c(F)cc1Cl", "AC50": "77.8 µM (active)"},
      {"smiles": "C[C@]12CC[C@@H]3c4ccc(O)cc4C[C@@H](CCCCCCCCCS(=O)CCCC(F)(F)C(F)(F)F)[C@H]3[C@@H]1CC[C@@H]2O", "note": "(stereo not given in full)", "AC50": "8.37 µM (active)"},
      {"smiles": "Oc1ccc(C(c2ccc(O)cc2)C(Cl)(Cl)Cl)cc1", "AC50": "17 µM (active)"},
      {"smiles": "CC(C)(c1ccc(O)cc1)c1ccc(O)cc1", "AC50": "40.9 µM (active)"},
      {"smiles": "CCOC(=O)NCCOc1ccc(Oc2ccccc2)cc1", "AC50": "27.2 µM (active)"},
      {"smiles": "CCCOC(=O)NCCCN(C)C", "outcome": "inactive"},
      {"smiles": "COC(=O)CSc1cc(N=c2sc(=O)n3n2CCCC3)c(F)cc1Cl", "outcome": "inactive"},
      {"smiles": "C#C[C@]1(O)CC[C@H]2[C@@H]3CCC4=CC(=O)CC[C@@H]4[C@H]3CC[C@@]21CC", "AC50": "0.357 µM (active)"},
      {"smiles": "C=CCOC(Cn1ccnc1)c1ccc(Cl)cc1Cl", "note": "(stereo not given)", "AC50": "41.6 µM (active)"},
      {"smiles": "O=C(O)c1ccccc1", "outcome": "inactive"},
      {"smiles": "CCN(CC)C(=O)c1cccc(C)c1", "outcome": "inactive"},
      {"smiles": "CCCOC(=O)c1ccc(C(=O)OCCC)nc1", "outcome": "inactive"},
      {"smiles": "CCOC(=O)COc1cc(-n2ncc(C(F)(F)F)c(C)c2=O)c(F)cc1Cl", "outcome": "inactive"},
      {"smiles": "OB(O)O", "outcome": "inactive"},
      {"smiles": "CC1(C)C(C=C(Cl)Cl)C1C(=O)OCc1cccc(Oc2ccccc2)c1", "note": "(stereo not given)", "AC50": "34.2 µM (active)"},
      {"smiles": "Cc1nn(C)c(Oc2ccccc2)c1C=NOCc1ccc(C(=O)OC(C)(C)C)cc1", "AC50": "13.8 µM (active)"},
      {"smiles": "CCCCOCCOCCOCc1cc2c(cc1CCC)OCO2", "AC50": "50 µM (active)"},
      {"smiles": "C[C@]12C[C@H](O)[C@H]3[C@@H](CCC4=CC(=O)CC[C@@]43C)[C@@H]1CC[C@@H]2C(=O)CO", "outcome": "inactive"},
      {"smiles": "CCCCOC(=O)C(C)Oc1ccc(Oc2ccc(C(F)(F)F)cn2)cc1", "note": "(stereo not given)", "AC50": "50 µM (active)"},
      {"smiles": "N#CSCSc1nc2ccccc2s1", "AC50": "15.7 µM (active)"},
      {"smiles": "CN(C)C(=O)Nc1ccc(Cl)c(Cl)c1", "AC50": "50 µM (active)"},
      {"smiles": "COCCO", "outcome": "inactive"},
      {"smiles": "CCOC(=O)C(C)Oc1ccc(Oc2nc3ccc(Cl)cc3o2)cc1", "note": "(stereo not given)", "AC50": "36.4 µM (active)"},
      {"smiles": "CC(=O)S[C@@H]1CC2=CC(=O)CC[C@]2(C)[C@H]2CC[C@@]3(C)[C@@H](CC[C@@]34CCC(=O)O4)[C@H]12", "AC50": "35.4 µM (active)"},
      {"smiles": "N[C@@H](Cc1cc(I)c(Oc2ccc(O)c(I)c2)c(I)c1)C(=O)O", "AC50": "9.7 µM (active)"},
      {"smiles": "O=C(c1ccc(O)cc1O)c1ccc(O)cc1O", "outcome": "inactive"},
      {"smiles": "CCNc1nc(N)nc(Cl)n1", "outcome": "inactive"},
      {"smiles": "C#CCOC(=O)[C@@H](C)Oc1ccc(Oc2ncc(Cl)cc2F)cc1", "AC50": "23.1 µM (active)"},
      {"smiles": "O=C(c1ccccc1)C1CCCCC1", "outcome": "inactive"},
      {"smiles": "CC(C)CCCCCCc1ccc(O)cc1", "AC50": "7.91 µM (active)"},
      {"smiles": "CCCCC(CC)CN1C(=O)C2C3C=CC(C3)C2C1=O", "note": "(stereo not given)", "AC50": "56.8 µM (active)"},
      {"smiles": "CCCN(CCC)c1c([N+](=O)[O-])cc(C(F)(F)F)c(N)c1[N+](=O)[O-]", "AC50": "35 µM (active)"},
      {"smiles": "CCOC(=O)C(C)Oc1ccc(Oc2cnc3cc(Cl)ccc3n2)cc1", "note": "(stereo not given)", "outcome": "inactive"}
    ]}
  ]
}
